Screening results as filed in PubChem BioAssay.
D2 ag-1 = agonists of human D2 dopamine receptor; P14416; AID 485358; HEK293 T-REx D2 cells, calcium flux agonist mode; activation, % at 2 µM; 340,000 tested, 0.53% active;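 active = activation over 3 SD above normal in the single-dose calcium agonist read, cut at about 30% in these data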
Target sequence (P14416 whole entry, looked up): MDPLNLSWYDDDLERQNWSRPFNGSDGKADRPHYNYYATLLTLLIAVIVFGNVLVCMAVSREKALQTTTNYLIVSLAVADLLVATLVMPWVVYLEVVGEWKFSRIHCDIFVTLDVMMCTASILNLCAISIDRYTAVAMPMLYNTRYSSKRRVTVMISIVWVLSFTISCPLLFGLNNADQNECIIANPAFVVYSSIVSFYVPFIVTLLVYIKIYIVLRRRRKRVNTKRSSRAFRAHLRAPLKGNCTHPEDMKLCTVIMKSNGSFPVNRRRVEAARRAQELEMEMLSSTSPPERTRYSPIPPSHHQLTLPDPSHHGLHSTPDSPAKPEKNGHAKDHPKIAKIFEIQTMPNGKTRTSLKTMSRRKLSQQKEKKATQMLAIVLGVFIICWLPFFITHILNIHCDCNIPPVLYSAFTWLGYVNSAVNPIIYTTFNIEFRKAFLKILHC
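Agonism is scored from calcium flux in a force-coupled, inducible HEK293 cell line expressing D2, read kinetically for 180 s after compound addition against dopamine controls.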
D2 ag-2 = human D2 receptor agonism in beta-arrestin assay; P14416; DiscoveRx PathHunter D2 beta-arrestin, luminescence, 90 min; 100% = 57 uM dopamine signal; activation, % (test concentration not listed); 360,000 tested, 0.084% active; AID 624465; in the data active = activation above about 40%
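DiscoveRx PathHunter D2 beta-arrestin cells (2,100/well) attached overnight, then compound-stimulated 90 min at 37 C in HBSS/10 mM HEPES/0.1% Tween-20 buffer; beta-galactosidase complementation read by luminescence after 1 h at ambient temperature. Dopamine 57 uM final (EC100) as control.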
D2 PAM-1 = human D2 receptor positive allosteric modulation. P14416. AID 624464. potentiation, % (concentration not given with the values). DiscoveRx D2 beta-arrestin cells, luminescence, 90 min; 100% = 57 uM dopamine signal. 360,000 tested, 0.23% active; in the data active = potentiation above about 50%
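PathHunter D2 cells, attached overnight at 37 deg C, received compound in DMSO plus dopamine at EC20 (50 nM final) for 90 min at 37 deg C. Beta-arrestin recruitment was read as luminescence after 1 h with detection reagent at ambient temperature.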
D2 PAM-2 = positive allosteric modulators of human D2 dopamine receptor; P14416; HEK293 T-REx D2, calcium flux, EC20 dopamine potentiation; potentiation, % at 10 µM; 340,000 tested, 0.34% active; AID 485347;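 active = potentiation over 3 SD above the plate norm, cut at about 30% in these data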
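Using a no-wash calcium dye in inducible, force-coupled HEK293 Trex cells expressing D2, we tracked fluorescence each second for 180 s after compound, then for 180 s after EC20 dopamine to detect augmented signalling.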
D2 antag = antagonizes the human D2 dopamine receptor. 340,000 tested, 2% active. inhibition, % at 10 µM. P14416. HEK293 TREx D2 cells, calcium flux, dopamine EC80. AID 485344; in the data active = inhibition above about 30%; inactive = below that, where a call was filed
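Calcium mobilization kinetics were recorded at 1 s intervals in tetracycline-induced HEK293 T-REx D2 cells, first for 180 s after compound addition and then 180 s after EC80 dopamine.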
Each line names hits and unclear results; the compound was inactive in the other large screens. Sampled rows, rich in hits. Any-hit rate of the full collection: about 2.4%.

CCc1ccccc1NC(=O)CSc1nc2c(oc3ccccc32)c(=O)n1C	none (no result: D2 ag-1, D2 ag-2, D2 PAM-1, D2 antag)
CC(C)NC(=O)COc1coc(CN2CCN(C(=O)c3ccco3)CC2)cc1=O	D2 antag 50
COc1ccc(Cl)cc1NC(=O)CN(C)C(=O)c1cn(-c2ccccc2)nc1-c1cccnc1	D2 antag 44
O=C(c1ccco1)N1CCN(c2c([N+](=O)[O-])nn(-c3ccc(Cl)cc3)[n+]2[O-])CC1	none
CC12CCCC(CC(=O)O)(C1)NC(=O)C2 (configuration not stated)	none (no result: D2 ag-1, D2 PAM-2, D2 antag)
Clc1ccc(N=C2SCC3CCCCN23)cc1 (configuration not stated)	none
CN1CCN(CCCN2c3ccccc3Sc3ccc(C(F)(F)F)cc32)CC1	D2 antag 79
O=c1nc(/C=C/c2ccccc2C(F)(F)F)cc(C(F)(F)F)[nH]1	D2 antag 32
N/C(=N\OC(=O)c1ccc2ccccc2c1)c1cccc([N+](=O)[O-])c1	D2 ag-2 inconclusive, D2 PAM-1 108
Cc1nn(-c2ccccc2)c(C)c1/C=N/NC(=O)CSc1nnc(-c2ccccc2)n1-c1ccc(Cl)cc1	D2 PAM-2 35
Cc1cc(Br)ccc1OCCn1ccnc1	D2 ag-2 70
CCC(CC)C(=O)Nc1cc(-c2nc3cccnc3s2)ccc1C	none (no result: D2 ag-2, D2 PAM-1, D2 antag)
COc1ccc(Cl)cc1NC(=O)CN(C)C(=O)c1cc2c(F)cccc2s1	D2 antag 30.9
CC(C)NC(=O)COc1coc(CN2CCN(Cc3ccccc3)CC2)cc1=O	none
CCCCn1c(N)nc2ccccc21	D2 antag 31
CSc1ccc(C(=S)N2CCN(CCO)CC2)cc1	none
CN(Cc1cccc(C(F)(F)F)c1)C(=O)C1CCC(=O)N(CC2CCCCC2)C1 (configuration not stated)	D2 antag 31
Cc1cc(C(=O)NCC2CCCCC2)ccc1[N+](=O)[O-]	none (no result: D2 PAM-2)
Nc1[nH]n2c(=O)c3c(nc2c1N=Nc1ccccc1)CCCC3	D2 antag 37
O=c1[nH]nc(C(F)(F)F)c2nnn(Cc3ccccc3Cl)c12	none
Cc1ccc(S(=O)(=O)Nc2cccc3cccnc23)cc1	none
COc1ccc2c(c1)CCc1c-2n[nH]c1C(=O)O	D2 antag 31
Cn1c2ccc(F)cc2c2nnc(SCCN3CCOCC3)nc21	D2 antag 35
Cc1ccc(OC(=O)COc2ccccc2C)cc1	none
O=C(OCc1nnc(-c2ccccc2)o1)c1cc(S(=O)(=O)N2CCOCC2)c(Cl)cc1Cl	D2 antag 38
CCOc1ccccc1NC(=O)CSc1nncc2ccccc12	D2 PAM-2 34.7
COc1ccc(Nc2oc(-c3cccs3)nc2C#N)cc1	D2 PAM-1 62
Cc1cccc(OC(C)C(=O)N2CCC(c3nc4ccccc4o3)CC2)c1C (configuration not stated)	none (no result: D2 ag-2, D2 PAM-1, D2 antag)
Cc1cccnc1NC(=O)c1ccc(Cl)c(S(=O)(=O)N2CCCCCC2)c1	D2 antag 56.1
CCN(Cc1ccccc1)Cc1c(O)ccc2c(=O)c(-c3ccccc3OC)c(C(F)(F)F)oc12	none (no result: D2 ag-2, D2 PAM-1, D2 antag)
COc1ccc(-n2c(SCC(=O)Nc3ccccc3)nc(O)cc2=O)cc1	none
CCn1ccc2cc(S(=O)(=O)N3CCCN(C(=O)Nc4ccccc4OC)CC3)ccc21	none (no result: D2 ag-2, D2 PAM-1, D2 antag)
C[N+](C)(C)CCN(Cc1ccc(Cl)cc1)c1ccccn1	none
Cc1csc(=O)n1CCC(=O)OCC(=O)Nc1ccc(S(N)(=O)=O)cc1	D2 antag 53.9
CCC1(C)N=C(N)Nc2nc3cc(C)c(C)cc3n21 (configuration not stated)	D2 antag 35
